Data on ten compounds can be found in PubChem BioAssay (EPA / NIEHS).

Activity calls are given as the source filed them. The calls were made as follows: active = hit-call score of the fitted dose curve at least 0.9, where 1 is the maximum; inconclusive = response in the unintended direction; inactive = score below 0.9.

This test deals with DIO3 (gene 1735). The test can be described thus: CCTE_GLTED_hDIO3: CCTE's human Deiodinase 3 (DIO3) Inhibition Assay, Great Lakes Toxicology and Ecology Division (GLTED) Lab (AID 2284055).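 As to AC50: potency is for inhibition seen as loss of released iodide signal.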 As to the method: CCTE_GLTED_hDIO3 is a cell-free, single-readout assay designed to test the inhibitory activity of chemicals toward human iodothyronine Deiodinase type 3 (DIO3) enzyme. Enzyme is incubated in presence of test chemical for 3 hours during which uninhibited enzyme liberates free iodide from substrate. Free iodide is measured in a second step using the Sandell-Kolthoff method.CCTE_GLTED_hDIO3 is the assay component measured from the CCTE_GLTED_hDIO3 assay. It is designed to make measurements of enzyme activity, a form of enzyme reporter, as detected with absorbance signals by spectrophotometry.Data from the assay component CCTE_GLTED_hDIO3 was analyzed into 1 assay endpoint. This assay endpoint, CCTE_GLTED_hDIO3, was analyzed in the positive analysis fitting direction relative to DMSO as the negative control and baseline of activity. Using a type of enzyme reporter, loss-of-signal activity can be used to understand changes in the enzymatic activity as they relate to the gene DIO3. Furthermore, this assay endpoint can be referred to as a primary readout, because the performed assay has only produced 1 assay endpoint. To generalize the intended target to other relatable targets, this assay endpoint is annotated to the 'deiodinase' intended target family, where the subfamily is 'deiodinase Type 3'.
[…] assay, developed at Great Lakes Toxicology and Ecology Division (GLTED) within the EPA's Center for Computational Toxicology and Exposure (CCTE), is designed to test the chemicals' ability to inhibit DIO3. Assay uses human deiodinase type 3 (DIO3) enzyme produced with adenovirus expression system. Assay is based on iodide release measured by the Sandell-Kolthoff method and is run in 96-well plate format with assay plates run in triplicate (n=3). The method used for the deiodinase assay was largely based on Renko et al. (2012, 2015). These works describe the utilization of the SK reaction to measure deiodinase-liberated iodide in a 96-well-plate format. The SK reaction is based on the reduction of the yellow-colored cerium IV to the non-colored cerium III by arsenic, with the rate of this reaction increased in the presence of iodide in a concentration-dependent manner (Sandell and Kolthoff, 1937). Iodinated test chemicals can interfere as competitive inhibitors, or if the stock chemical has contaminating free-iodide present. Other chemicals, e.g.: nitrite, iron, and thiocyanate can interfere with the Sandell-Kolthoff reaction (see Sandell and Kolthoff, 1937).
Turning to `O=Cc1ccccc1C=O`, the half-maximal activity concentration (AC50) – broadly, the concentration giving half of the maximal activity seen – was 2.92 µM (active). Same read-out and setting: for `Cc1ccc(-c2cc(C(F)(F)F)nn2-c2ccc(S(N)(=O)=O)cc2)cc1` the value was 172 µM (active); for `CN(C)CCCN1c2ccccc2Sc2ccc(Cl)cc21`, 158 µM (active); for `CCCCCCCCCCCCCCOS(=O)(=O)O`, 18.5 µM (active). Regarding `CCCCCCCCCCCCCCCCO`, the compound was called inactive.

Turning to `O=C(Oc1ccccc1)c1cccc(C(=O)Oc2ccccc2)c1`, the AC50 was 64.5 µM (active).

Consider `CCCCCCC(C=O)=Cc1ccccc1`, for which the half-maximal activity concentration (AC50) is 3.29 µM (active). On the same count and under the same terms, under `S=c1[nH]c2ccccc2s1` stands 73.2 µM (active); under `CC(=O)O[C@]1(C(C)=O)CC[C@H]2[C@@H]3C=C(Cl)C4=CC(=O)[C@@H]5C[C@@H]5[C@]4(C)[C@H]3CC[C@@]21C`, 5.1 µM (active); under `Cc1c(C)c2c(c(C)c1O)CCC(C)(COc1ccc(CC3SC(=O)NC3=O)cc1)O2` (stereo not given), 95.1 µM (active).
